Results from PubChem BioAssay AID602330 (Sanford-Burnham Center for Chemical Genomics, 2012).
The whole screen tested about 1,900 compounds, of which about 85 (4%) were called active. Rule as the data show it: active = inhibition above about 40%; inactive = the rest. These entries were drawn from the full list.

Biological target: 72 kDa type IV collagenase (Homo sapiens) (UniProt P08253)
Assay: MMP-2 enzyme inhibition, confirmation, counter-screen for RPN11 inhibitor project, biochemical, fluorescence, single concentration (AID 602330);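 also: human MMP-2 activated beforehand with APMA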
Conditions: recombinant MMP-2, FRET peptide cleavage fluorescence; at 20 µM; stronger effect = higher value

72 kDa type IV collagenase (Homo sapiens), sequence (P08253 whole entry, looked up): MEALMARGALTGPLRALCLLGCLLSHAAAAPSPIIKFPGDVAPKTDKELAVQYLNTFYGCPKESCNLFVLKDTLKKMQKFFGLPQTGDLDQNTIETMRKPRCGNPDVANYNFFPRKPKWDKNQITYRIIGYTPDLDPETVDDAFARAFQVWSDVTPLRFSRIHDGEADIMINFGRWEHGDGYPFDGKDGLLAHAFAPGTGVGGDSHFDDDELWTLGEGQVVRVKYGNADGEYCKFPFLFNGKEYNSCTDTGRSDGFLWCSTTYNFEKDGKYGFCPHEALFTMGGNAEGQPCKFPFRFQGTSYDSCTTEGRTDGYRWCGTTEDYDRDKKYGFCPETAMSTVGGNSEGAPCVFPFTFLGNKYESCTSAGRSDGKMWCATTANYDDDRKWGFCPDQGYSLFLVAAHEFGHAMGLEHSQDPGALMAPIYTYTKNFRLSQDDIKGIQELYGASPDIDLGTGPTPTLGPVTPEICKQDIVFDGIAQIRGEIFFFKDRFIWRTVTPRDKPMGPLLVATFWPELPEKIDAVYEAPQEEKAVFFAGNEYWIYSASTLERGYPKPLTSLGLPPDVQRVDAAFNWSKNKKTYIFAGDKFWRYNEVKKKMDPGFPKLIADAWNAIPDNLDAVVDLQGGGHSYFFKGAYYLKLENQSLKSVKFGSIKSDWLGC

SMILES | inhibition
COC(=O)c1ccc(OCC(=O)NC(C)(C)C)cc1 | 6.02% (inactive)
CCOc1ccc(NC(=O)c2ccc(NC(=O)COC(=O)c3ccc(NC(=O)CC#N)cc3)cc2)cc1 | 10.8% (inactive)
CN(C)CCOC1c2ccccc2-c2ccccc21 | -31.6% (inactive)
O=C(CSc1cccc2cccnc12)N/N=C/c1cccnc1 | -15.4% (inactive)
Cc1cc(OCC(=O)Nc2nccs2)c2c(C)c(C)c(=O)oc2c1 | 0.79% (inactive)
CCOc1ccc(-n2c(O)c(/C=N/Nc3nnc(C)c(=O)[nH]3)c3ccccc3c2=O)cc1 | -6.64% (inactive)
Cc1ccc(N=Cc2c(O)cc(C)oc2=O)c(C)c1 | -22.6% (inactive)
CCc1ccc(NC(=O)CS(=O)CC(=O)NCCCc2ccccc2)cc1 (stereo not drawn) | -2.62% (inactive)
CN=c1scc(-c2cc(OC)ccc2OC)n1/N=C/c1c(C)[nH]c2ccccc12 | 22.9% (inactive)
COc1cccc(/C=C(/CC(=O)Nc2ccc(N3CCOCC3)cc2)c2nc3ccccc3s2)c1 | 30.2% (inactive)
COc1cccc(NC(=O)C(C)Oc2ccccc2)c1 (stereo not drawn) | -39.6% (inactive)
Cc1nc2ccccc2nc(=O)c1NNc1ccc([N+](=O)[O-])cc1 | -26.6% (inactive)
Cc1ccc(NC(=O)c2c(NC(=O)CCC(=O)O)sc3c2CCCCC3)cc1 | 20.7% (inactive)
C=CC1=C(C(=O)O)N2C(=O)[C@@H](NC(=O)/C(=N/OCC(=O)O)c3csc(N)n3)[C@H]2SC1 | 35.4% (inactive)
CCOc1cc(/C=C2\SC(N3CCCC(C)C3)=NC2=O)ccc1O (stereo not drawn) | -18.9% (inactive)
CC(C)(C)NC(=O)CSC(=Nc1ccccc1F)NC#N | -28.4% (inactive)
O=C(OCc1cc2ccccc2[nH]c1=O)c1cccnc1 | -65.4% (inactive)
Cc1oc2c(C)c3oc(=O)c(CC(=O)N[C@@H](CC(C)C)C(=O)N[C@@H](Cc4ccccc4)C(=O)O)c(C)c3cc2c1C | -12.8% (inactive)
CS(=O)(=O)c1ccc2c(c1)SC1=NC(=O)/C(=C/c3ccco3)C(=N)N12 | 13% (inactive)
O=C(CCS(=O)(=O)c1cccc2nonc12)NCCc1ccccc1Cl | -10.6% (inactive)

SMILES | inhibition
Cc1nc2ccc(C(=O)N3CCSCC3)cc2s1 | -42.3% (inactive)
COc1ccc(CC(=O)Nc2ccc(-c3nnc(-c4ccc(C)cc4)o3)cc2)cc1 | -21.6% (inactive)
CCN(CC)C(=O)CSc1nc2ccccc2n1CC(=O)N1CCN(c2ccccc2OC)CC1 | 8.93% (inactive)
NC(N)=N/N=C/c1ccc(OCc2ccc(Cl)cc2Cl)cc1 | 9.75% (inactive)
CN(C)c1ccc(-n2cccc2/C=C2/SC(=Nc3ccc(F)cc3)NC2=O)cc1 | 11.2% (inactive)
Cc1ccc(-c2nnc(-c3ccc(NC(=O)c4cccs4)cc3)o2)cc1 | -49.7% (inactive)
CC(C)CC1C(=O)N(Cc2cn(Cc3ccco3)nn2)CCS(=O)(=O)N1Cc1ccc(-c2ccc(Cl)c(Cl)c2)cc1 (stereo not drawn) | -38.5% (inactive)
CC(C)Cn1c(CCC(=O)O)ccc1-c1cccs1 | -47.9% (inactive)
COc1ccc(Cl)cc1NC(=O)CCS(=O)(=O)c1ccc(Br)cc1 | -0.68% (inactive)
CCCOc1ccc(Cn2c(O)cc(=O)[nH]c2=O)cc1 | -16.6% (inactive)
Cc1ccc(Nc2nc(Cl)c(C=O)s2)cc1 | -10.8% (inactive)
N#Cc1c(-c2cccs2)nc(SCC(=O)c2ccc(Br)cc2)[nH]c1=O | 47% (active)
CCCCCCSc1ccc([C@@H]2[C@H]3C(=O)N(CC)C(=O)[C@H]3[C@]3(C(=O)OC)CCCCN23)cc1 | -13.2% (inactive)
Cc1sc2nc(COC(=O)C(NC(=O)c3ccc(Cl)cc3Cl)C(C)C)[nH]c(=O)c2c1C (stereo not drawn) | -38.9% (inactive)
O=C1NC(=O)C2C1C(c1ccc([N+](=O)[O-])cc1)=NN2Cc1ccccc1 (stereo not drawn) | -11.1% (inactive)
CCC/C=C(\CCC)C(NC(=O)Cc1ccccc1)c1ccc(C(=O)OC)cc1 (stereo not drawn) | -6.21% (inactive)
COc1ccc(-n2c(SCC(=O)Nc3sc4c(c3C#N)CCCC4)nnc2-c2ccc(O)cc2)cc1 | -2.87% (inactive)
CC(=O)c1sc(N/N=C/c2ccc(C(C)C)cc2)nc1C | 20.1% (inactive)
CCN1CCCC1CNC(=O)c1cc2c(=O)n(C)c3ccccc3c2n1C (stereo not drawn) | 5.3% (inactive)
CCC(C)Cn1c(O)cc2nn(-c3nc4ccccc4s3)c(=O)c-2c1C (stereo not drawn) | -2.01% (inactive)

SMILES | inhibition
C/C(=N/Nc1nc(-c2ccccc2)c(CC(=O)O)s1)c1ccccc1 | 4.1% (inactive)
COc1ccc2[nH]c(=O)c(-c3noc(-c4ccc(F)cc4)n3)cc2c1 | -20.1% (inactive)
O=C(COc1cccc(F)c1)Oc1ccc(C(=O)c2ccccc2)cc1 | 8.62% (inactive)
CCNCc1cc2cc(C)ccc2[nH]c1=O | -21.9% (inactive)
Cc1cc(/C=C2/SC(=O)N(CC(=O)N3CCCC3)C2=O)ccc1N1CCOCC1 | -23% (inactive)
Cc1c(N=Nc2ccc(N(C)C)cc2)c(=O)n(-c2ccccc2)n1C | -25.6% (inactive)
Oc1c(CN2CCCC2)cc(COCc2ccccc2)c2cccnc12 | 14.7% (inactive)
COc1ccc(CNC(=O)c2nnn(CC(=O)Nc3cc(C)cc(C)c3)c2N)cc1 | 5.49% (inactive)
N#Cc1ccc(C(=O)Nc2cccc3cccnc23)c(F)c1 | -11% (inactive)
O=C(O)c1ccc(NN=CC2=C(N3CCOCC3)/C(=C/c3ccccc3)CC2)cc1 | -0.54% (inactive)
O=C(CSc1nc2ccccc2c(=O)[nH]1)Nc1nc(-c2ccc(Br)cc2)cs1 | 51.9% (active)
Oc1ccc(/C=N/Nc2nc(-c3ccccc3F)nc3ccccc23)c(O)c1 | -56.3% (inactive)
Cc1ccc(Nc2ccccc2N)cc1 | -13.4% (inactive)
COc1ccc(NC(=O)Cn2c(-c3ccc(OC)cc3)cn(-c3ccc(C)cc3)c2=O)cc1 | -12.7% (inactive)
O=C(Nc1ccc(-c2nnc(-c3ccccc3)o2)cc1)c1ccc(Br)o1 | 35.4% (inactive)
CC(C)Oc1ccc(/C=C(\NC(=O)/C=C/c2ccco2)C(=O)NCCc2nc3ccccc3[nH]2)cc1 | -12% (inactive)
Cc1ccc(NC(=O)CN2CCc3ccccc3C2)cc1 | -29.5% (inactive)
C=CC[n+]1c(-c2ccc(C)cc2)csc1NNC(=O)Nc1ccccc1 | 26% (inactive)
